The source made the active and inactive calls. The call rests on the fitted dose curve.
target: Acetylcholinesterase (Homo sapiens) (UniProt P22303); test: Acetylcholinesterase (AChE) small molecule antagonists: enzyme-based qHTS assay (AID 1347397); settings: Potency: AChE enzyme activity inhibition; series mostly up to 115 µM; activity change, negative = inhibition: at the top concentration; further: nearly all actives have a fitted effect of over 55% in size
Description: National Center for Advancing Translational Sciences [NCATS]
Division of Preclinical Innovation [DPI]
U.S. Environmental Protection Agency [EPA]
National Institutes of Environmental Health Sciences [NIEHS]
National Toxicology Program [NTP]
U.S. Food and Drug Administration [FDA]
Acetylcholinesterase (AChE) is the primary cholinesterase in the body that hydrolyzes a key neurotransmitter, acetylcholine. Inhibition of AChE activity can lead to neurotoxicity. The known inhibitors include organophosphorous pesticides (OP), chemical warfare agents, drugs, and various phytochemicals.
An enzyme-based assay with the recombinant human AChE and Amplite Colormetric acetylcholinesterase assay kit (AAT Bioquest, Sunnyvale, CA) was used to evaluate the chemicals in the Tox21 10K library that inhibit AChE activity. The assay uses 5, 5-dithiobis-(2-nitrobenzoic acid) (DTNB) to quantify the thiocholine produced from the hydrolysis of acetylthiocholine by AChE.
Tox21 Assay Protocol Summary:
For the enzyme-based AChE assay, recombinant human AChE (50 mU/mL) in 4 uL/well was dispensed into black, clear-bottom 1536-well plates using a Multidrop Combi dispenser (Thermo Scientific, MA). Then, 23 nL of compound or DMSO (vehicle control) was transferred into the assay plates by a Pintool Station (Wako Automation, CA). The plates were incubated for 30 min at room temperature, followed by the addition of 4 uL of colorimetric detection cocktail solution (DTNB, acetylthiocholine) into each well using a Flying Reagent Dispenser (Beckman Coulter, CA) and then 10 min incubation at room temperature.
On the % scale 0 is the no-effect control and ±100 the full control effect; potency means the concentration at half of the fitted maximal effect.

Acetylcholinesterase (Homo sapiens), sequence (P22303 whole entry, looked up): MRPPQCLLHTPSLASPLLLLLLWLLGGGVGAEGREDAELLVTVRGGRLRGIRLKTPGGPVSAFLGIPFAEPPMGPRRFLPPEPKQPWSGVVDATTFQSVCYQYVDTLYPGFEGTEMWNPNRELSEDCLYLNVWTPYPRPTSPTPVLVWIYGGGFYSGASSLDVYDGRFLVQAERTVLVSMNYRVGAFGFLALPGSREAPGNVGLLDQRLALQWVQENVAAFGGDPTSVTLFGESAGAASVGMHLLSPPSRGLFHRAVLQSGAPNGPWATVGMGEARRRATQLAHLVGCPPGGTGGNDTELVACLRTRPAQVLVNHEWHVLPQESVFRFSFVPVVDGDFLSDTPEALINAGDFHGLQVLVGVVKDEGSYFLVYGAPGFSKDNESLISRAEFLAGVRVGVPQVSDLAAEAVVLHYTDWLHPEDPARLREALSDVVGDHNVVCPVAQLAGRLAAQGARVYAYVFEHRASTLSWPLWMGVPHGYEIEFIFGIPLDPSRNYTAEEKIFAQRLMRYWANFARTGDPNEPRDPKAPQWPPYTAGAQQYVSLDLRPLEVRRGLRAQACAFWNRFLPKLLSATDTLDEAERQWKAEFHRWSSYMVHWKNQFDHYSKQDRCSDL

Row | SMILES | activity change, negative = inhibition | Potency
1 | CC(C)(C)C(O)C(Oc1ccc(-c2ccccc2)cc1)n1cncn1 (stereo not given) | 1.78% (inactive) | 
2 | C[C@]12CC[C@@H]3c4ccc(OC(=O)N(CCCl)CCCl)cc4CC[C@H]3[C@@H]1CC[C@@H]2O | 2.02% [at 53 µM] (inactive) | 
3 | CCOc1cc(C(C)(C)C)ccc1C1COC(c2c(F)cccc2F)=N1 (stereo not given) | -0.993% [at 53 µM] (inactive) | 
4 | ClCCN1CCOCC1 | -1.91% (inactive) | 
5 | Cc1c(Cl)c(=O)oc2cc(OP(=O)(OCCCl)OCCCl)ccc12 |  | 246 nM (active)
6 | N#CSCSC#N | -14.2% (inactive) | 
7 | COc1ccc(OC)c(CC(C)N)c1 (stereo not given) | 0.944% (inactive) | 
8 | ClC1=C(Cl)C2(Cl)C3C(Cl)C=CC3C1(Cl)C2(Cl)Cl (stereo not given) |  | inactive
9 | S=C(SSC(=S)N1CCCCC1)N1CCCCC1 | -6.44% [at 53 µM] (inactive) | 
10 | COC12CC[C@@]3(C[C@@H]1C(C)(O)C(C)(C)C)[C@H]1Cc4ccc(O)c5c4[C@@]3(CCN1CC1CC1)[C@H]2O5 (stereo not given in full) | 1.88% (inactive) | 
11 | Clc1ccc(C(c2ccccc2Cl)C(Cl)(Cl)Cl)cc1 (stereo not given) |  | inactive
12 | CC(C)OC(=O)C(O)(c1ccc(Cl)cc1)c1ccc(Cl)cc1 | -0.258% (inactive) | 
13 | N#C/C=C/c1ccccc1 | 0.173% (inactive) | 
14 | O=c1oc2ccccc2c(O)c1Cc1c(O)c2ccccc2oc1=O | -0.492% [at 53 µM] (inactive) | 
15 | Nc1ccccc1C(=O)OC/C=C/c1ccccc1 | -3.41% (inactive) | 
16 | CC(=O)C(Cl)(Cl)Cl | 45.4% (inactive) | 
17 | COc1ccc([N+](=O)[O-])cc1O | -1.47% [at 53 µM] (inactive) | 
18 | CC(C)[C@H](C(=O)OC(C#N)c1cccc(Oc2ccccc2)c1)c1ccc(OC(F)F)cc1 (stereo not given in full) | -0.633% (inactive) | 
19 | CC(Cc1ccc(C(C)(C)C)cc1)CN1C[C@@H](C)O[C@@H](C)C1 (stereo not given in full) | -1.99% (inactive) | 
20 | CC(=O)O[C@H]1CC[C@@]2(C)C(=CC[C@@H]3[C@@H]2CC[C@]2(C)C(=O)CC[C@@H]32)C1 | -5.98% (inactive) | 

Row | SMILES | activity change, negative = inhibition | Potency
21 | Oc1ccccc1Br | 0% (inactive) | 
22 | C[C@]12CC[C@H]3[C@@H](CCC4=CC(=O)CC[C@@]43C)[C@@H]1CC[C@@H]2O | -0.781% (inactive) | 
23 | CN(C)CCc1c[nH]c2cccc(O)c12 | -20.5% (inactive) | 
24 | [Cl][Sb]([Cl])[Cl] | 1.36% (inactive) | 
25 | CN(C)c1ccc(N=Nc2ccccc2)cc1 | -0.136% (inactive) | 
26 | Nc1ccc(Cl)cc1C(=O)c1ccccc1 | 0.272% (inactive) | 
27 | COS(=O)(=O)c1ccc(C)cc1 | -0.545% (inactive) | 
28 | CCC(C)(C)C(=O)OC1=C(c2ccc(Cl)cc2Cl)C(=O)OC12CCCCC2 | -1.57% (inactive) | 
29 | CC1(C)C(/C=C(\Cl)C(F)(F)F)C1C(=O)OC(C#N)c1cccc(Oc2ccccc2)c1 (stereo not given) | -9.63% (inactive) | 
30 | O=C(CCl)Nc1ccccc1 | 0.152% (inactive) | 
31 | C[CH2][Hg][N]1C(=O)C2C(C1=O)C1(Cl)C(Cl)=C(Cl)C2(Cl)C1(Cl)Cl (stereo not given) | -5.88% [at 23.6 µM] (inactive) | 
32 | N#Cc1c(-c2ccc(Cl)cc2)[nH]c(C(F)(F)F)c1Br | 1.09% (inactive) | 
33 | CCCCOP(=O)(CCCC)OCCCC | 1.63% (inactive) | 
34 | O=C(NC(=O)c1c(F)cccc1F)Nc1cc(Cl)c(OC(F)(F)C(F)F)c(Cl)c1 | 0.26% (inactive) | 
35 | CN(CCCC(O)c1cccnc1)N=O (stereo not given) | -0.553% (inactive) | 
36 | NNC(=O)c1ccccc1 | 2.04% (inactive) | 
37 | COc1ccc(OC)c(C=O)c1 | 0.817% (inactive) | 
38 | C[C@H]1CC[C@@H]2[C@@H](C)[C@H]3[C@H](C[C@H]4[C@@H]5CC=C6CC(O[C@@H]7O[C@H](CO)[C@H](O)[C@H](O[C@@H]8O[C@H](CO)[C@@H](O)[C@H](O)[C@H]8O)[C@H]7O[C@H]7O[C@@H](C)[C@H](O)[C@@H](O)[C@H]7O)CC[C@]6(C)[C@H]5CC[C@]34C)N2C1 (stereo not given in full) | -26.1% (inactive) | 
39 | CCCCCCCCCCCCCN1CC(C)OC(C)C1 (stereo not given) | 0.841% (inactive) | 
40 | S=C=Nc1cccc2ccccc12 | 0.273% (inactive) | 

— PubChem BioAssay (Tox21)
